Each sequence was assayed against PYROXD1 (assay: pooled miR-30 sensor sort-seq; sequence = guide strand). Details: shRNA.
Also: reference of the scale not given here.

| Sequence | sensor-assay potency score (higher = more potent) |
| --- | --- |
| TAGAGTCTCCTGAACTCGCTGC | 0.751 |
| TTAATTCATGATCTGAACCTAA | -0.379 |
| TTGATTGTTCTTCAACATCGAA | -0.89 |
| TAACTCAATACAGTCATTCATT | -0.8 |
| TTTAAAGTAAAATACAACCGAT | -0.96 |
| TTATCTGCTTTAGATTTGCTTC | -0.93 |
| TTAAAGTAAAATACAACCGATT | -0.766 |
| TGATTGTTCTTCAACATCGAAT | -0.94 |

Each sequence was assayed against QSER1 in the same assay as above. Details: shRNA.

| Sequence | sensor-assay potency score (higher = more potent) |
| --- | --- |
| TTCATTATCAACTTTATCTGAT | 0.462 |
| TATTTGATCGTGCTGTTCCTGG | -0.0695 |
| TTGAATAACATGACCTTCCATC | -0.458 |
| TTTAATAACACTACATTCTCGA | 0.61 |
| TAACTTGATCTTCAAGACGGGA | -1.26 |
| TTTCTTGATGCTGATAACCATC | -1.25 |
| TACAACTGTATTTTCTCTGGAT | 0.0285 |
| TTGAATTTGATAGATAACTATG | -0.94 |
| TATAAGTTGATTCTTGAGCATT | -1.01 |
| TTGAACTGTAGGCTTGAGGAGT | -0.462 |
| TACTACTAGAAACAAACTCTTG | -0.942 |
| TTTATCAGAAGTAGCATCCAAA | -0.195 |
